Assay in all cases: yeast three-hybrid, YBZ-1, SC-Leu-His + 0.5 mM 3-AT, 4 days
What all share (conditions): tags: N-Gal4 AD-HA kept; label: inside an RPR1-promoter hybrid RNA with tandem MS2 sites; ssRNA

The target in assay [1] is PUM1 PUF domain R7-RGQ (Homo sapiens, UniProt Q14671 828-1176, S1079R;N1080G;E1083Q). An outline of the steps:
(§1)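 The interaction score is the log change in variant frequency from input to selection. Scores were computed in log2 with a pseudocount of 1 for absent variants, using Illumina sequencing of PCR-amplified repeat regions. The input came from four days on SC-Leu and the selection from four days on SC-Leu-His + 0.5 mM 3-AT. The cells were strain YBZ-1 (LexA–MS2 coat fusion, HIS3 reporter) co-expressing Pumilio-1 PUF domain libraries and matching RNA elements from a centromeric plasmid.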

Assay [2] addresses PUM1 PUF domain R7-KHR (Homo sapiens, UniProt Q14671 828-1176, S1079K;N1080H;E1083R). An outline of the steps: as §1
The target in assay [3] is PUM1 PUF domain R5-KMW (Homo sapiens, UniProt Q14671 828-1176, C1007K;R1008M;Q1011W). An outline of the steps: as §1
Assay [4] deals with PUM1 PUF domain R5-KTV (Homo sapiens, UniProt Q14671 828-1176, C1007K;R1008T;Q1011V). An outline of the steps:
as §1

The target in assay [5] is PUM1 PUF domain R5-RGM (Homo sapiens, UniProt Q14671 828-1176, C1007R;R1008G;Q1011M). In short, it runs like this: as §1
Assay [6] addresses T1, PUM1 PUF domain R6-FRI (Homo sapiens, UniProt Q14671 828-1176, N1043F;Y1044R;Q1047I).
T1 sequence: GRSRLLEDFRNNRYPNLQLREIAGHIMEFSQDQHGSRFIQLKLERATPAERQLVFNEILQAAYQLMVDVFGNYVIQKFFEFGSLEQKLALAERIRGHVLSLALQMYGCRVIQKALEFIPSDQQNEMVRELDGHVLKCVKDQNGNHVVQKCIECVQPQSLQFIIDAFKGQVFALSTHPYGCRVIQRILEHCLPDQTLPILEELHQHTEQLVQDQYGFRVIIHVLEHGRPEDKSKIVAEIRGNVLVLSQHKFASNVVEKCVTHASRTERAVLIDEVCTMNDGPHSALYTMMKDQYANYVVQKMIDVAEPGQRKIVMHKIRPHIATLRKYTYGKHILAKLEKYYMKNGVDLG
In short, it runs like this: as §1

In assay [7] the target is PUM1 PUF domain R4-ALY (Homo sapiens, UniProt Q14671 828-1176, N971A;H972L;Q975Y). In short, it runs like this:
as §1

The target of assay [8] is T2, PUM1 PUF domain R6-LWM (Homo sapiens, UniProt Q14671 828-1176, N1043L;Y1044W;Q1047M).
T2 sequence: T1 sequence with F216L, R217W, I220M
An outline of the steps:
as §1

In assay [9] the target is T3, PUM1 PUF domain R6-NHW (Homo sapiens, UniProt Q14671 828-1176, Y1044H;Q1047W).
T3 sequence: T1 sequence with F216N, R217H, I220W
In short, it runs like this: as §1

Assay [10] addresses PUM1 PUF domain R8-RHM (Homo sapiens, UniProt Q14671 828-1176, N1122R;Y1123H;Q1126M). An outline of the steps:
as §1

In assay [11] the target is PUM1 PUF domain R3-WFE (Homo sapiens, UniProt Q14671 828-1176, C935W;R936F;Q939E). In short, it runs like this: as §1
Assay [12] concerns the target PUM1 PUF domain R3-QRG (Homo sapiens, UniProt Q14671 828-1176, C935Q;Q939G). An outline of the steps:
as §1

In assay [13] the target is PUM1 PUF domain R3-TTE (Homo sapiens, UniProt Q14671 828-1176, C935T;R936T;Q939E). In short, it runs like this:
as §1

Assay [14] concerns the target PUM1 PUF domain R3-RSL (Homo sapiens, UniProt Q14671 828-1176, C935R;R936S;Q939L). An outline of the steps: as §1
Assay [15] addresses PUM1 PUF domain R3-RAD (Homo sapiens, UniProt Q14671 828-1176, C935R;R936A;Q939D). In short, it runs like this: as §1
Assay [16] concerns the target PUM1 PUF domain R3-FYA (Homo sapiens, UniProt Q14671 828-1176, C935F;R936Y;Q939A). In short, it runs like this:
as §1

The target in assay [17] is PUM1 PUF domain R5-KNW (Homo sapiens, UniProt Q14671 828-1176, C1007K;R1008N;Q1011W). An outline of the steps:
as §1

Numbering of substitutions follows the chain as printed.

On to “GGCUAGAACUAGUGGAUCCCCCGGCGCCCGGCGGCUCGAGCCCGGGUAAGUCUAAAUAGUCUGCAUGCCGCCGGGCGCCAUGCCUGCAGGUCGACUCUAGAAAACAUG”, for which the binding signal in assay [1] was 4.22 log2 enrichment (interaction score); in [2] it was 5.64 log2 enrichment (interaction score).
On to “GGCUAGAACUAGUGGAUCCCCCGGCGCCCGGCGGCUCGAGCCCGGGUAAGUGUCAAUAGUCUGCAUGCCGCCGGGCGCCAUGCCUGCAGGUCGACUCUAGAAAACAUG”, for which the figures for the binding signal in assay [3], in assay [4] and in [5] were 3.19 log2 enrichment (interaction score), 2.38 log2 enrichment (interaction score) and 2.26 log2 enrichment (interaction score), respectively.
“GGCUAGAACUAGUGGAUCCCCCGGCGCCCGGCGGCUCGAGCCCGGGUAAGUGUAAAUAGUCUGCAUGCCGCCGGGCGCCAUGCCUGCAGGUCGACUCUAGAAAACAUG”: the binding signal in [3] is 1.25 log2 enrichment (interaction score); in assay [6], 3.38 log2 enrichment (interaction score); in assay [7], 3.56 log2 enrichment (interaction score); in assay [8] it was 4.73 log2 enrichment (interaction score); in assay [9], 2.25 log2 enrichment (interaction score); in assay [10], 4.13 log2 enrichment (interaction score).
Regarding “GGCUAGAACUAGUGGAUCCCCCGGCGCCCGGCGGCUCGAGCCCGGGUAAGUGUAAGUAGUCUGCAUGCCGCCGGGCGCCAUGCCUGCAGGUCGACUCUAGAAAACAUG”, the values for the binding signal in assay [11], in [12] and in [13] were 3.04 log2 enrichment (interaction score), 3.07 log2 enrichment (interaction score) and 5.3 log2 enrichment (interaction score), respectively.
Take “GGCUAGAACUAGUGGAUCCCCCGGCGCCCGGCGGCUCGAGCCCGGGUAAGUGUAAUUAGUCUGCAUGCCGCCGGGCGCCAUGCCUGCAGGUCGACUCUAGAAAACAUG”: the binding signal was 2.55 log2 enrichment (interaction score) in [14], 2.4 log2 enrichment (interaction score) in assay [12], 4.21 log2 enrichment (interaction score) in assay [15] and 4.01 log2 enrichment (interaction score) in [16].
In the case of “GGCUAGAACUAGUGGAUCCCCCGGCGCCCGGCGGCUCGAGCCCGGGUAAGUGUUAAUAGUCUGCAUGCCGCCGGGCGCCAUGCCUGCAGGUCGACUCUAGAAAACAUG”, the binding signal in [17] was 2.79 log2 enrichment (interaction score); in assay [5] it was 3.6 log2 enrichment (interaction score).

The record behind these values is publication PMC8384837, “Expanding the binding specificity for RNA recognition by a PUF domain”.
